Measurements taken from PubChem BioAssay (EPA / NIEHS).
Results filed as inconclusive are left out. Active and inactive are the calls of the source. Rule for the calls, unless noted: active = hit-call score of the fitted dose curve at least 0.9, where 1 is the maximum; inconclusive = response in the unintended direction; inactive = score below 0.9.

Tests used:
[1] = ATG_TAL_CIS: Attagene CIS-FACTORIAL HepG2 Assay for human TAL Basal Promoter (AID 2282966; active = hit-call score of the fitted dose curve at least 0.9, where 1 is the maximum; inactive = score below 0.9;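 note: background control endpoint measuring basal TAL promoter reporter mRNA not a specific factor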); details: HepG2 Attagene cis-factorial TAL promoter reporter; actives raise or lower the signal
Summary of the method: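 HepG2, transient MRTU transfection, 24 h compound exposure; RNA → oligo(dT) RT → PCR → 6-FAM primer extension → HpaI digest → CE fluorescence. Bidirectional curve fit vs DMSO. Background-control readout.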

[2] = ATG_TGFb_CIS: Attagene CIS-FACTORIAL HepG2 Assay for human Transforming Growth Factor (TGF) (AID 2282967; active = hit-call score of the fitted dose curve at least 0.9, where 1 is the maximum; inactive = score below 0.9); details: HepG2 Attagene CIS TGFb reporter, mRNA transcription; actives raise or lower the signal
Summary of the method: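 HepG2 cells transiently transfected with cis-promoter-driven multiple reporter units measure endogenous TF activity; reporter mRNA quantified at 24 h by RT-PCR, FAM labeling, HpaI digestion and capillary electrophoresis. Bidirectional fit vs DMSO.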

[3] = ATG_VDRE_CIS: Attagene CIS-FACTORIAL HepG2 Assay for human Vitamin D Receptor Element (VDRE) (AID 2282968; active = hit-call score of the fitted dose curve at least 0.9, where 1 is the maximum; inactive = score below 0.9); details: HepG2 VDRE cis-reporter transcription, actives raise or lower the signal
Summary of the method: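 Transient MRTU transfection of HepG2, 24 h compound exposure. Readout: reporter transcripts via RT-PCR and capillary electrophoresis, fluorescence. Bidirectional fit vs DMSO.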

[4] = target: Estrogen receptor (Homo sapiens) (UniProt P03372); experiment: ATG_ERa_TRANS: Attagene TRANS-FACTORIAL HepG2 Assay for human Estrogen Receptor alpha (ERa) (AID 2282970); details: HepG2 Attagene TRANS ERa GAL4 reporter, mRNA
Summary of the method: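 Reporter mRNA induction after 24 hours, detected by fluorescent RT-PCR and capillary electrophoresis, gives the read-out. Cells are HepG2 transiently transfected with GAL4-UAS reporter transcription units responding to chimeric NR-Gal4. Activity is taken as gain of signal over DMSO baseline.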

[5] = target: X-box-binding protein 1 (Homo sapiens) (UniProt P17861); experiment: ATG_Xbp1_CIS: Attagene CIS-FACTORIAL HepG2 Assay for human X-box Binding Protein 1 (XBP1) (AID 2282972; active = hit-call score of the fitted dose curve at least 0.9, where 1 is the maximum; inactive = score below 0.9); details: HepG2 XBP1 cis-element reporter, Attagene multiplex; actives raise or lower the signal
Summary of the method: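 Changes in reporter transcript abundance, read by RT-PCR and capillary electrophoresis, reflect endogenous transcription factor activity. Transfected HepG2 cells received compound for 24 hours; DMSO defined baseline for bidirectional analysis.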

[6] = target: Bile acid receptor (Homo sapiens) (UniProt Q96RI1); experiment: ATG_FXR_TRANS: Attagene TRANS-FACTORIAL HepG2 Assay for Farnesoid X Receptor (FXR) (AID 2282979); details: HepG2 Attagene TRANS FXR-GAL4 reporter transcription;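 note: hits raise reporter mRNA above DMSO so AC50 marks FXR activation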
Summary of the method: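 Read-out: fluorescent reporter transcripts quantified by capillary electrophoresis after RT-PCR of total RNA. Source cells were HepG2 transiently carrying chimeric NR-GAL4 plus GAL4-UAS reporter units, dosed 24 h. Activity fitted upward relative to DMSO baseline.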

[7] = target: Oxysterols receptor LXR-alpha (Homo sapiens) (UniProt Q13133); experiment: ATG_LXRa_TRANS: Attagene TRANS-FACTORIAL HepG2 Assay for human Liver X Receptor alpha (LXRa) (AID 2282980); details: HepG2 Attagene TRANS reporter, LXRa transactivation
Summary of the method: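 Read-out: reporter transcript levels by RT-PCR plus capillary electrophoresis, fluorescence intensity. Transiently transfected HepG2, exogenous NR-GAL4 chimera, GAL4-UAS reporters; 24 h compound exposure. Activity = increase over DMSO negative control.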

[8] = target: Oxysterols receptor LXR-beta (Homo sapiens) (UniProt P55055); experiment: ATG_LXRb_TRANS: Attagene TRANS-FACTORIAL HepG2 Assay for human Liver X Receptor beta (LXRb) (AID 2282981); details: HepG2 Attagene TRANS GAL4-LXRb reporter, mRNA
Summary of the method: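 Readout: fluorescent reporter mRNA fragments resolved by capillary electrophoresis after RT-PCR. System: transiently transfected human HepG2, exogenous LXRb-Gal4 chimera driving GAL4-UAS reporter, 24 h dosing. Activity fitted upward against DMSO baseline.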

[9] = ATG_M_06_TRANS: Attagene TRANS-FACTORIAL HepG2 Assay for M06 Transcription Factor (Internal Marker) (AID 2282983); details: HepG2 Attagene TRANS M06 internal marker reporter
Summary of the method: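 Read-out: fluorescent reporter cDNA fragments resolved by capillary electrophoresis after RT-PCR and HpaI cut. Source cells were HepG2 carrying transfected multi-reporter GAL4 constructs, dosed 24 h. Increase over DMSO control analysed.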

[10] = target: Transcriptional activator Myb (Homo sapiens) (UniProt P10242); experiment: ATG_Myb_CIS: Attagene CIS-FACTORIAL HepG2 Assay for human Myeloblastosis (Myb) Proto-Oncogene Transcription Factor (AID 2282986; active = hit-call score of the fitted dose curve at least 0.9, where 1 is the maximum; inactive = score below 0.9); details: HepG2 Attagene CIS-FACTORIAL Myb reporter transcription; actives raise or lower the signal
Summary of the method: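 Fluorescence signals from capillary electrophoresis of RT-PCR-amplified reporter cDNA give the read-out. Cells: HepG2 transfected with multiple cis-regulated reporter units. Exposure lasts 24 hours; DMSO defines baseline for gain or loss of signal.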

[11] = target: Nuclear respiratory factor 1 (Homo sapiens) (UniProt Q16656); experiment: ATG_NRF1_CIS: Attagene CIS-FACTORIAL HepG2 Assay for human Nuclear Respiratory Factor 1 (NRF1) Orphan Gene (AID 2282987; active = hit-call score of the fitted dose curve at least 0.9, where 1 is the maximum; inactive = score below 0.9); details: HepG2 NRF1 cis-element reporter, Attagene multiplex; actives raise or lower the signal
Summary of the method: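 Transcriptional reporter readout, one component of a 52-endpoint multiplexed HepG2 panel. Exposure 24 h; mRNA detected via RT-PCR and fluorescent capillary electrophoresis; fitting in both directions against DMSO.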

[12] = target: Hepatocyte nuclear factor 4-alpha (Homo sapiens) (UniProt P41235); experiment: ATG_HNF4a_TRANS: Attagene TRANS-FACTORIAL HepG2 Assay for human Hepatocyte Nuclear Factor 4 alpha (HNF4a) (AID 2282982); details: HepG2 HNF4a transactivation reporter, mRNA readout
Summary of the method: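 Transient MRTU transfection of HepG2, 24 h dosing. Readout: reporter mRNA via RT-PCR + capillary electrophoresis, fluorescence; activity fit upward relative to DMSO control.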

[13] = ATG_M_32_TRANS: Attagene TRANS-FACTORIAL HepG2 Assay for M32 Transcription Factor (Internal Marker) (AID 2282984); details: HepG2 Attagene TRANS M32 internal marker reporter;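 note: transcript level of a background control reporter unit measured by RT-PCR and capillary electrophoresis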
Summary of the method: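 Read-out: fluorescent reporter cDNA fragments resolved by capillary electrophoresis after RT-PCR of total RNA. Transfected HepG2 cells were exposed to chemical for 24 h. Activity scored in the positive direction relative to DMSO.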

[14] = target: Nuclear receptor subfamily 4 group A member 2 (Homo sapiens) (UniProt P43354); experiment: ATG_NURR1_TRANS: Attagene TRANS-FACTORIAL HepG2 Assay for human Nuclear Receptor Related Protein 1 (NURR1) (AID 2282985); details: HepG2 Attagene TRANS reporter, mRNA readout
Summary of the method: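 Read-out: reporter mRNA induction by RT-PCR plus capillary electrophoresis with fluorescence detection, after 24 h dosing of transfected HepG2 cells. Exogenous NR-Gal4 chimera activity drives GAL4-UAS reporter; activity fitted upward versus DMSO.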

[15] = target: Steroid hormone receptor ERR1 (Homo sapiens) (UniProt P11474); experiment: ATG_ERRa_TRANS: Attagene TRANS-FACTORIAL HepG2 Assay for human Estrogen-Related Receptor alpha (ERRa) (AID 2282971); details: HepG2 Attagene TRANS reporter, ERRa transactivation
Summary of the method: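 Transfected HepG2, 24 h dosing, ERRa-Gal4 chimera driving GAL4-UAS reporter. Readout: reporter mRNA via RT-PCR plus capillary electrophoresis (fluorescence). Positive direction vs DMSO control.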

[16] = ATG_M_19_TRANS: Attagene TRANS-FACTORIAL HepG2 Assay for M19 Transcription Factor (Internal Marker) (AID 2282974); details: HepG2 Attagene TRANS-FACTORIAL M19 internal marker reporter
Summary of the method: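 Measured here: internal-marker reporter transcript from HepG2 cells transfected with MRTUs, harvested at 24 h. cDNA PCR products were 6-FAM labelled by primer extension, cut with HpaI for 2 h at 37 C, and resolved by CE.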

[17] = ATG_GAL4_TRANS: Attagene TRANS-FACTORIAL HepG2 Assay for GAL4 (Internal Marker) (AID 2282976); details: HepG2 Attagene TRANS GAL4 internal marker reporter
Summary of the method: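 RT-PCR/capillary electrophoresis readout of reporter mRNA. HepG2, transient MRTU transfection (GAL4-UAS reporters), 24 h compound exposure. Background-control endpoint, positive direction vs DMSO baseline.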

[18] = target: Estrogen-related receptor gamma (Homo sapiens) (UniProt P62508); experiment: ATG_ERRg_TRANS: Attagene TRANS-FACTORIAL HepG2 Assay for human Estrogen-Related Receptor gamma (ERRg) (AID 2282977); details: HepG2 Attagene TRANS reporter, ERRg transactivation;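 note: hits increase reporter signal over DMSO so potencies reflect activators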
Summary of the method: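 Exogenous NR-Gal4 chimera activity was assessed in HepG2 cells bearing transfected GAL4-UAS reporters. After 24 h dosing, total RNA underwent RT-PCR, fluorescent primer extension and HpaI digestion before capillary electrophoresis, with gain of signal scored against DMSO.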

[19] = target: Glucocorticoid receptor (Homo sapiens) (UniProt P04150); experiment: ATG_GR_TRANS: Attagene TRANS-FACTORIAL HepG2 Assay for human Glucocorticoid Receptor (GR) (AID 2282978); details: HepG2 Attagene TRANS GR reporter, mRNA transcription;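 note: activators score as hits since higher reporter transcript over DMSO is fitted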
Summary of the method: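 Measurement of GAL4-UAS-driven reporter mRNA in human HepG2 liver cells 24 h post-dosing, using RT-PCR with fluorescent labelling and capillary electrophoresis; the transfected constructs report exogenous NR-GAL4 chimera activity, fitted upward against DMSO.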

Sequence of Transcriptional activator Myb (Homo sapiens) (P10242 whole entry, looked up): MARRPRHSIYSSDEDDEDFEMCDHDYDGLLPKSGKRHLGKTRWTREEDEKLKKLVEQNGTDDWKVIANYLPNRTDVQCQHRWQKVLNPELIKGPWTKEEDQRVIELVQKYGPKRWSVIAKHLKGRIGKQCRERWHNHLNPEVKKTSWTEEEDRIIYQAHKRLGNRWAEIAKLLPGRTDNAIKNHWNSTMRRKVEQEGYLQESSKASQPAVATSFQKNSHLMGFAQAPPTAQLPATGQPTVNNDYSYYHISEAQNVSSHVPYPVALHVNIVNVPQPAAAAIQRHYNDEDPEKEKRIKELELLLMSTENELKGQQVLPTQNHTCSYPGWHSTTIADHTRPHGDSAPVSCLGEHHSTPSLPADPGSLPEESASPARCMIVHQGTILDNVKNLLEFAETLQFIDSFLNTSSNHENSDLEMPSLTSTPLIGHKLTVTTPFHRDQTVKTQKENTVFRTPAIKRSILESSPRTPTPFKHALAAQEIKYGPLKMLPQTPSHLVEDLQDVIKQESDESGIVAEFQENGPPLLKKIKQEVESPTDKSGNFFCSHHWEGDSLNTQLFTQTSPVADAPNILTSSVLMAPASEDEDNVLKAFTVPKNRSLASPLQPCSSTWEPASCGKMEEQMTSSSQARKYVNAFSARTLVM
Sequence of Nuclear receptor subfamily 4 group A member 2 (Homo sapiens) (P43354 whole entry, looked up, the tested form may be a part): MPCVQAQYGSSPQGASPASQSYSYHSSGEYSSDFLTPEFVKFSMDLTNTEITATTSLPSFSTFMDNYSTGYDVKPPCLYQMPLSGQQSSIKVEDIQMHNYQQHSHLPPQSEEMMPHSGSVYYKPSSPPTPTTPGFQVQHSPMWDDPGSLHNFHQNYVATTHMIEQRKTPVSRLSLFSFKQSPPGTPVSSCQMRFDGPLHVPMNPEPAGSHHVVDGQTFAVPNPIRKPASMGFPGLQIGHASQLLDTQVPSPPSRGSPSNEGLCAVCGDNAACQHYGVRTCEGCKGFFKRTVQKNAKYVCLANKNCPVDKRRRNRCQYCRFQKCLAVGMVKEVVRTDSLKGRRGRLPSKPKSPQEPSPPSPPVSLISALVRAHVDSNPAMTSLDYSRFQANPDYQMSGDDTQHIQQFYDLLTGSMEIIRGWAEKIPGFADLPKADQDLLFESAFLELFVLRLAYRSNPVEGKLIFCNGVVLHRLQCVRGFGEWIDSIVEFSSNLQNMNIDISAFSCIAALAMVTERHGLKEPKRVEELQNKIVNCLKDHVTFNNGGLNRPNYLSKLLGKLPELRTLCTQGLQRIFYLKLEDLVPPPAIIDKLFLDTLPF
Sequence of Estrogen-related receptor gamma (Homo sapiens) (P62508 whole entry, looked up, the tested form may be a part): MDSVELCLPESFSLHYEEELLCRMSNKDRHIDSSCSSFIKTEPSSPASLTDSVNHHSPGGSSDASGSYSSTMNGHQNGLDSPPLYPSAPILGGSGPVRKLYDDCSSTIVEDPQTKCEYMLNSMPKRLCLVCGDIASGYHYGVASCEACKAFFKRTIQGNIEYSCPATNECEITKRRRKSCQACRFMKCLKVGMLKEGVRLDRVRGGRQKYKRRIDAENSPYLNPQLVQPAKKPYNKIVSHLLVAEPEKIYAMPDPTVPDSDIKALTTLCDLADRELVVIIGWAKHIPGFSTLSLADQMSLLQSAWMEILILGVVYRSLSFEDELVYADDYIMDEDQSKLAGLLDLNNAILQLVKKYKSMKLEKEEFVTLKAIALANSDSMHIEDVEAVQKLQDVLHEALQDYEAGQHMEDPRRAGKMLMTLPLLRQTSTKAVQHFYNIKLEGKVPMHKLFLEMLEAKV
Sequence of Oxysterols receptor LXR-alpha (Homo sapiens) (Q13133 whole entry, looked up, the tested form may be a part): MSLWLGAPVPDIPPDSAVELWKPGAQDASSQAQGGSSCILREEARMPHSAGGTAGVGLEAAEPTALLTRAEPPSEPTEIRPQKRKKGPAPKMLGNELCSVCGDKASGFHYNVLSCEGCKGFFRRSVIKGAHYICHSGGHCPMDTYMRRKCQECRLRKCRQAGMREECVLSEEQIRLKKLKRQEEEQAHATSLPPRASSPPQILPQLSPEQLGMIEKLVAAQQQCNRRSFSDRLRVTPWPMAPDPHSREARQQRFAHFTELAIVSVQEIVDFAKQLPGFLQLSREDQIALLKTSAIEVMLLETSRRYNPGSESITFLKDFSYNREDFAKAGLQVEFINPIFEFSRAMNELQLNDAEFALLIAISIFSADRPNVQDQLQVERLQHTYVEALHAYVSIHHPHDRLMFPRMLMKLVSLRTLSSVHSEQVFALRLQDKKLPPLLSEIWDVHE
Sequence of Steroid hormone receptor ERR1 (Homo sapiens) (P11474 whole entry, looked up, the tested form may be a part): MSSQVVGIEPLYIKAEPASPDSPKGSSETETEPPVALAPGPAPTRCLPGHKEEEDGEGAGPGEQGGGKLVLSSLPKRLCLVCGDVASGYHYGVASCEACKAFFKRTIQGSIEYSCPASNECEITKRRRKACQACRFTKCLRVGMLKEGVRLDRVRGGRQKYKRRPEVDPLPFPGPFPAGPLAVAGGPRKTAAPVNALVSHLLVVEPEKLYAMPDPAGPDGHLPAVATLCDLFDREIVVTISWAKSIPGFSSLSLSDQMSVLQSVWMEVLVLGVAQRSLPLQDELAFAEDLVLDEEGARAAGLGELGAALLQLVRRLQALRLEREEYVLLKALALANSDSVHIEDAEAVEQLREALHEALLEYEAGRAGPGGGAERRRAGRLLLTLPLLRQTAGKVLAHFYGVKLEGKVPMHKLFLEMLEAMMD
Sequence of Bile acid receptor (Homo sapiens) (Q96RI1 whole entry, looked up, the tested form may be a part): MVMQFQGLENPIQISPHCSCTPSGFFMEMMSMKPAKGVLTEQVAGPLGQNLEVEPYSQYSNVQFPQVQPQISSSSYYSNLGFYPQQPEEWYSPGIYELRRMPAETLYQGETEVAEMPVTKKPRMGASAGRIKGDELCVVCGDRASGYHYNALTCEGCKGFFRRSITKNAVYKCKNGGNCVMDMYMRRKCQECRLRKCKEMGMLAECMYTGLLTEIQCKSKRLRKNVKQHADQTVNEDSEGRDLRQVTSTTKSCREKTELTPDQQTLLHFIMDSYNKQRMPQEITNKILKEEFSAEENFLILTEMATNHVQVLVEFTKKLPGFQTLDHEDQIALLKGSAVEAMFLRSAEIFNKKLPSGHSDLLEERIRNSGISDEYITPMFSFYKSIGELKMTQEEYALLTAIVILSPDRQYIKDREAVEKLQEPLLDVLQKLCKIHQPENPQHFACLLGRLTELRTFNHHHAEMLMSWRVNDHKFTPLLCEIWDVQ
Sequence of X-box-binding protein 1 (Homo sapiens) (P17861 whole entry, looked up): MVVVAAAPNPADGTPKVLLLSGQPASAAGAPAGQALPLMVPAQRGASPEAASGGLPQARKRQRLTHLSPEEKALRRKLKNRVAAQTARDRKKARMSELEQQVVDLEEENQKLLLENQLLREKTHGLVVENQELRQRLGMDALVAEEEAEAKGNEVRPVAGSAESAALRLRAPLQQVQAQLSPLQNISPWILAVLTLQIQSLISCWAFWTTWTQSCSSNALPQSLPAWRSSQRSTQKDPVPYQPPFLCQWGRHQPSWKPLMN
Sequence of Nuclear respiratory factor 1 (Homo sapiens) (Q16656 whole entry, looked up): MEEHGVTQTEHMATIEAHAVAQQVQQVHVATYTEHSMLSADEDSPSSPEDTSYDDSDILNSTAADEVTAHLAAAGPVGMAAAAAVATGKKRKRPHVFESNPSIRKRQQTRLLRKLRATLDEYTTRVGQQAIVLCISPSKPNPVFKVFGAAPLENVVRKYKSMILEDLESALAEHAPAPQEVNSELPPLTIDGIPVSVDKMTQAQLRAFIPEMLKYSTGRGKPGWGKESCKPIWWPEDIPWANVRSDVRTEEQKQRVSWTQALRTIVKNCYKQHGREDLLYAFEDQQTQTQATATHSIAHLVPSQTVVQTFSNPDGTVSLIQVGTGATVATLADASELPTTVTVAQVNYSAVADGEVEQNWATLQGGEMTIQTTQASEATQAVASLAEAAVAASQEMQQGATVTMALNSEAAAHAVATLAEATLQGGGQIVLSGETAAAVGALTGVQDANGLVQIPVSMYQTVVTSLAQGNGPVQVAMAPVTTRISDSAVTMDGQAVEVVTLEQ
Sequence of Glucocorticoid receptor (Homo sapiens) (P04150 whole entry, looked up, the tested form may be a part): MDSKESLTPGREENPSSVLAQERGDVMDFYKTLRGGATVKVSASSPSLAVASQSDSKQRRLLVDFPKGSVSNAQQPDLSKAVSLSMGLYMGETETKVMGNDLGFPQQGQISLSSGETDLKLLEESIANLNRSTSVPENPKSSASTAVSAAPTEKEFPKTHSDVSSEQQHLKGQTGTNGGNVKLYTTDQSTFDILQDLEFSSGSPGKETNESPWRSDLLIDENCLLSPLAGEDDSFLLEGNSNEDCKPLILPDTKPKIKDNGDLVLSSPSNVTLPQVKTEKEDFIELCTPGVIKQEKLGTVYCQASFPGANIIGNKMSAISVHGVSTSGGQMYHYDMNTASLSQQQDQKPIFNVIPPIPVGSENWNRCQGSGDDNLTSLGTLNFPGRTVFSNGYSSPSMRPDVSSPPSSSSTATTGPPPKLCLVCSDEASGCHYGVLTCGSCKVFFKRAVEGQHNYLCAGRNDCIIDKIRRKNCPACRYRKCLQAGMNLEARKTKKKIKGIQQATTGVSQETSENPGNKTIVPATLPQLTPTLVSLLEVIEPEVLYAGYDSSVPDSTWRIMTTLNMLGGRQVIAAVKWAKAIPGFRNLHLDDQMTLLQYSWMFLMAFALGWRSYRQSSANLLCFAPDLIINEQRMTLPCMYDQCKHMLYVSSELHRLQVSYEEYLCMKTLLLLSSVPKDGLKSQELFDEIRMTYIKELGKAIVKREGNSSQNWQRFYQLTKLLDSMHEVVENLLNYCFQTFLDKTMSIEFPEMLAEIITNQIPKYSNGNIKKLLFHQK

CCCC(=O)OCCC(C)C
outcome [1]: inactive | outcome [2]: inactive | outcome [3]: inactive | outcome [4]: inactive | outcome [5]: inactive | outcome [6]: inactive | outcome [7]: inactive | outcome [8]: inactive | outcome [9]: inactive | AC50 [10]: 1.84 µM (active) | outcome [11]: inactive

O=C1c2ccccc2C(=O)N1CCc1noc(-c2ccc(CN3CCCCCC3)s2)n1
outcome [1]: inactive | outcome [2]: inactive | outcome [5]: inactive | outcome [6]: inactive | outcome [12]: inactive | outcome [9]: inactive | outcome [13]: inactive | outcome [14]: inactive | outcome [10]: inactive | outcome [11]: inactive

CC1(C)NC(=O)N(c2ccc([N+](=O)[O-])c(C(F)(F)F)c2)C1=O
outcome [1]: inactive | outcome [2]: inactive | outcome [3]: inactive | outcome [15]: inactive | outcome [5]: inactive | outcome [16]: inactive | outcome [17]: inactive | outcome [18]: inactive | outcome [6]: inactive | outcome [7]: inactive | outcome [8]: inactive | outcome [12]: inactive | outcome [9]: inactive | outcome [13]: inactive | outcome [14]: inactive | outcome [10]: inactive | outcome [11]: inactive

Cc1cn([C@H]2C[C@H](N=[N+]=[N-])[C@@H](CO)O2)c(=O)[nH]c1=O
outcome [1]: inactive | outcome [2]: inactive | outcome [3]: inactive | outcome [15]: inactive | outcome [5]: inactive | outcome [18]: inactive | outcome [19]: inactive | outcome [6]: inactive | outcome [8]: inactive | outcome [12]: inactive | outcome [9]: inactive | outcome [13]: inactive | outcome [10]: inactive

CCN(Cc1cccnc1)C(=O)c1cccc(Cl)c1[C@]1(C)C(=O)N(Cc2ccc(OC)cc2OC)c2ccc(Cl)cc21
outcome [1]: inactive | outcome [2]: inactive | AC50 [3]: 1.42 µM (active) | AC50 [5]: 4.01 µM (active) | outcome [17]: inactive | outcome [19]: inactive | AC50 [6]: 2.58 µM (active) | outcome [9]: inactive | outcome [13]: inactive | AC50 [14]: 8.74 µM (active) | outcome [10]: inactive

CCO[Si](CCCNC(N)=O)(OCC)OCC
outcome [1]: inactive | outcome [2]: inactive | outcome [3]: inactive | outcome [4]: inactive | outcome [5]: inactive | outcome [17]: inactive | outcome [18]: inactive | outcome [19]: inactive | outcome [6]: inactive | outcome [9]: inactive | outcome [13]: inactive | outcome [14]: inactive | outcome [10]: inactive | outcome [11]: inactive

Cc1oc2c(NC(=O)c3c(Cl)cccc3Cl)cccc2c1C(C)(C)O
AC50 [1]: 33.1 µM (active) | outcome [2]: inactive | AC50 [3]: 4.01 µM (active) | outcome [5]: inactive | outcome [16]: inactive | outcome [19]: inactive | outcome [6]: inactive | outcome [7]: inactive | outcome [13]: inactive | outcome [14]: inactive | outcome [10]: inactive
